Molecules are shown by their SMILES. Inconclusive results are not listed. The source made the active and inactive calls. Rule for the calls: active = hit-call score of the fitted dose curve at least 0.9, where 1 is the maximum; inconclusive = response in the unintended direction; inactive = score below 0.9.

A short description of this assay: Tanguay_ZF_120hpf_PE_legacy: (Legacy) Oregon State University Tanguay Lab 120 Hour Post-fertilization zebrafish Assay for Pericardial Edema (AID 2283640).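 For AC50: potency for increased incidence of pericardial edema versus DMSO baseline.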 The procedure: Tanguay_ZF_120hpf_legacy is a whole embryo, multiplexed endpoint assay using zebrafish larvae exposed for 120 hours post fertilization on a 96-well plate.Tanguay_ZF_120hpf_PE_legacy is one of one assay component(s) measured or calculated from the Tanguay_ZF_120hpf_legacy assay. It is designed to make measurements of zebrafish development as detected with brightfield microscopy of developing zebrafish embryos.Data from the assay component Tanguay_ZF_120hpf_PE_legacy was analyzed into 1 assay endpoints. This assay endpoint, Tanguay_ZF_120hpf_PE_legacy, was analyzed in the positive analysis fitting direction relative to DMSO as the negative control and baseline of activity. Using a type of morphology reporter, gain-of-signal activity can be used to understand changes in developmentals as they relate to the whole embryo. To generalize the intended target to other relatable targets, this assay endpoint is annotated to the zebrafish development intended target family, where the subfamily is embryonic morphogenesis.
Zebrafish husbandry: Tropical 5D wild-type adult zebrafish were housed in at an approximate density of 1000 per 100 gallon tank at the Sinnhuber Aquatic Research Laboratory, Oregon State University, Corvallis, OR. Each tank was kept at standard laboratory conditions of 28C on a 14-h light/10-h dark photoperiod in fish water consisting of reverse osmosis water supplemented with a commercially available salt (Instant Ocean). Spawning funnels were placed into the tanks the night prior, and embryos were collected and staged. […] Ten microliters of each row of dilution plate 2 was added to 2 exposure plates. The final DMSO concentration used was 0.64% (vol/vol). Thirty-two embryos were also exposed to 5uM trimethyltin chloride (positive control). Plates were sealed to prevent evaporation and foil covered to reduce light exposure and kept in a 28C incubator. Embryos were statically exposed until 120 hpf. At 24 hpf, embryos were assessed for photomotor response using a custom photomotor response analysis tool (PRAT) and for developmental toxicity endpoints (MO24: mortality at 24 hpf, DP: developmental progression, SM: spontaneous movement, and NC: notochord distortion). At 120 hpf, locomotor activity was measured using Viewpoint Zebralab and assessed for 18 endpoints. Zebrafish acquisition and analysis program (ZAAP), a custom program designed to inventory, acquire, and manage zebrafish data, was used to collect developmental endpoints as either present or absent (i.e., binary responses were recorded). If mortality occurred for an embryo (at either 24 or 120 hpf), the non-mortality endpoints were not measured.
On to `CC(C)COC(=O)c1ccccc1C(=O)OCC(C)C`, for which the molecule was classed as inactive.
On the same count and under the same terms, the result for `CCCSC(=O)N(CCC)CCC` reads “inactive”; that for `ClC1=C(Cl)[C@]2(Cl)[C@H]3[C@H]([C@@H]4C=C[C@H]3C4)[C@@]1(Cl)C2(Cl)Cl`, “inactive”.
For the molecule `CC(C)N(Cc1ccccc1)C(=O)C(C)(C)C`, the outcome was inactive.
On the same count and under the same terms, next, `Clc1ccccc1Cl`: “inactive”.
Same read-out and setting: the result for `ClC1=C(Cl)C2(Cl)C3C(Cl)C=CC3C1(Cl)C2(Cl)Cl` (stereo not given) reads “inactive”; that for `c1ccc(C2CO2)cc1` (stereo not given), “inactive”; that for `CC(O)CCO` (stereo not given), “inactive”.
Still for that read-out and setting: next, `CC(C)(C)OOC(=O)c1ccccc1`: “inactive”; `CC(C)(OOC(C)(C)c1ccccc1)c1ccccc1`: “inactive”; `CCCCCOC(=O)c1ccccc1C(=O)OCCCCC`: “inactive”.
On to `OCCCBr`, for which the molecule was called inactive.
On the same count and under the same terms, the result for `CCN(CC)N=O` reads “inactive”; that for `ClCCOCCCl`, “inactive”; that for `CCC[CH2][Sn]([Cl])([CH2]CCC)[CH2]CCC`, “inactive”.
The same measure, in the same setting: the result for `CNC(=O)Oc1cccc2c1OC(C)(C)C2` reads “inactive”; that for `C=CCc1ccc2c(c1)OCO2`, “inactive”.
`Nc1ccc(N=Nc2ccccc2)cc1`: the AC50 (commonly the concentration giving half of the maximal activity seen) is 25.6 µM (active).
Consider `CN(C)C(=O)Nc1ccc(Cl)cc1`, for which the outcome was inactive.
Same read-out and setting: the result for `CC(C)(O)c1cnn2c(-c3ccc(F)c(-c4c(F)cccc4C#N)c3)cnc2n1` reads “inactive”; that for `CCCCCCCCOC(=O)c1ccc(C(=O)OCCCCCCCC)c(C(=O)OCCCCCCCC)c1`, “inactive”.
As to `Cc1cccc(N)c1N`, the AC50 was 54 µM (active).
Consider `Nc1ccc(Cc2ccc(N)cc2)cc1`, for which the call was inactive.
As for `CC(C)(C)OOC(C)(C)CCC(C)(C)OOC(C)(C)C`, the molecule was classed as inactive.
On the same count and under the same terms, next, `O=C1CCCO1`: “inactive”.
For the molecule `Oc1ccc2ccc3cccc4ccc1c2c34`, the AC50 is 50.4 µM (active).
Consider `COC(=O)Nc1nc2ccccc2[nH]1`, for which the call was inactive.
On the same count and under the same terms, the result for `Nc1cc(Cl)cc(C(=O)O)c1Cl` reads “inactive”.
On the same count and under the same terms, next, `COc1cc(C=O)cc2c1[C@H](COC(N)=O)[C@]1(OC(C)=O)ON2C[C@H]2[C@@H]1N2C(C)=O`: “inactive”; `CCC(C)c1ccc(O)cc1` (stereo not given): “inactive”.
Still for that read-out and setting: next, `c1ccc(N=Nc2ccccc2)cc1`: “inactive”.
As to `C[C@]12C=CC3=C4CCC(=O)C=C4CC[C@H]3[C@@H]1CC[C@@H]2O`, the half-maximal activity concentration (AC50) is 29.9 µM (active).
As to `[O-][Cl+]O`, the result was inactive.
The same measure, in the same setting: next, `[As]#[In]`: “inactive”.
Regarding `O=C(Oc1ccc(Br)cc1)N1CCN2CCC1CC2`, the concentration at half-maximal activity (AC50) is 9.47 µM (active).
On to `CS(=O)(=O)NC(=O)c1cc(Oc2ccc(C(F)(F)F)cc2Cl)ccc1[N+](=O)[O-]`, for which the outcome was inactive.
On the same count and under the same terms, the result for `Clc1ccc(C(c2ccc(Cl)cc2)C(Cl)Cl)cc1` reads “inactive”.
For `CN(C)c1ccc(C(=O)c2ccc(N(C)C)cc2)cc1`, the AC50 is 22.7 µM (active).
For `CN(C)[C@@H]1C(=O)C(C(N)=O)=C(O)[C@@]2(O)C(=O)C3=C(O)c4c(O)cccc4[C@@](C)(O)[C@H]3C[C@@H]12`, the molecule was classed as inactive.
The same measure, in the same setting: the result for `Clc1ccc(C(c2ccc(Cl)cc2)C(Cl)(Cl)Cl)cc1` reads “inactive”.
